Screens from PubChem.
MPTP inh: blocks calcium-induced mitochondrial swelling; isolated mouse mitochondria, Ca2+ swelling absorbance, 30 min; inhibition, % at 10 µM; actives 1.4% (n = 360,000); AID 602449;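 active means inhibition of 50% or more, scaled per plate between neutral and stimulator controls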
FAS-TE inh: FAS thioesterase (human) inhibition; recombinant FAS-TE, OMFH fluorogenic substrate, fluorescence endpoint; actives 0.67% (n = 360,000); inhibition, % at 15 µM; AID 602261;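 active means compounds whose normalised, plate-corrected inhibition of enzyme fluorescence in the single-dose primary screen is 50% or more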
Myeloid diff MLP: promotes myeloid progenitor differentiation | actives 1% (n = 360,000) | ER-HoxA9 myeloid progenitors, lysozyme-GFP differentiation, flow cytometry | calls only at 10 µM;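 active means normalized GFP-positive differentiation at or above the plate's own cutoff, the solvent-only control mean plus 3 SD; inconclusive means no clear call, values can overlap the other calls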;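 further: cells exposed to compound for four days before flow analysis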
NR3A LBD binder: NR3A (human) ligand-binding domain modulation; actives 2.5% (n = 340,000); NR3A LBD differential scanning fluorimetry, Tm shift; 0% = protein alone, 100% = glycine-bound protein; Tm shift relative to glycine control, % at 25 µM;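 active means melting temperature shift of at least 10% of the positive control shift, at one fixed dose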
rCAG binder: r(CAG) repeat RNA binding; TO-PRO-1 dye displacement fluorescence; inhibition, % at 3 µM; actives 1.3% (n = 370,000);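 active means inhibition above the plate cutoff, the mean of all test compounds on that plate plus 3 SD, cut at about 35% in these data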;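 further: higher means more dye released from RNA so lower well fluorescence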
rCAG bind conf: r(CAG) RNA repeat binding, confirmation. shares compounds with rCAG binder. TO-PRO-1 dye displacement fluorescence. inhibition, % at 3 µM. actives 70% (n = 4,300). AID 652065;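 active means inhibition above a per-plate cutoff, the mean inhibition of sample wells plus 3 SD, cut at about 35% in these data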;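 further: loss of TO-PRO-1 fluorescence as compound displaces dye from 1x1 AA loop RNA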
DNA CAG counter: disrupts DNA CAG TO-PRO-1 complex, flagging rCAG hits. d(CAG) DNA oligo TO-PRO-1 dye displacement, fluorescence. AID 652068. actives 94% (n = 4,300). shares compounds with rCAG binder. inhibition, % at 3 µM;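 active means inhibition above its plate's cutoff, the mean test-well inhibition plus 3 SD, cut at about 4.8% in these data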;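 further: hits displace the dye from DNA and so lower well fluorescence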
DNA CAG DR: DNA CAG dye complex inhibition, dose response counter-screen; shares compounds with rCAG binder; DNA CAG/GTC duplex TO-PRO-1 dye displacement fluorescence; IC50, µM; actives 20% (n = 250); AID 686960; in the data active means IC50 below about 10 µM
Large screens that a line does not name were inactive (follow-up assays come after a bar, where shown). Only some compounds are listed: those with a hit (about 5.7% of all), similar ones and a draw of the others.

CCOC(=O)c1c(C)n(S(=O)(=O)c2ccc(C)cc2)c2ccc(O)c(C(=O)O)c12	rCAG binder 65.9 | rCAG bind conf 64.1 | DNA CAG counter 27.4
NC(=S)N=Nc1c(O)cc(O)c2[nH]c(=O)ccc12	none
Cc1ccc([C@H]2C(C(=O)O)=CC[C@@H](c3cccc(Cl)c3)N2S(=O)(=O)c2ccc(C)cc2)cc1	none
O=C(NCCCc1ccccc1)OC1CC2CC1[C@H]1CCCCN1C2 (some centres not stated)	none (no result: MPTP inh, FAS-TE inh, Myeloid diff MLP, NR3A LBD binder)
O=[N+]([O-])c1ccc(CN2[C@H](COCc3ccccc3)C=CS2(=O)=O)cc1	none (no result: MPTP inh, FAS-TE inh, Myeloid diff MLP, NR3A LBD binder)
O=c1nc2s/c(=C\c3ccc(-c4ccccc4[N+](=O)[O-])o3)c(=O)n2nc1-c1ccccc1	rCAG binder 46 | rCAG bind conf 51 | DNA CAG counter 25
CC1(C2CC2)NC(=O)N(CC(=O)Nc2ccc(Cl)c([N+](=O)[O-])c2)C1=O (configuration not stated)	none
CCCS(=O)(=O)NC(=O)C1(C)CCN(C(=O)c2ccc(OC)cc2OC)C1 (configuration not stated)	none (no result: NR3A LBD binder)
COC(=O)[C@]12C[C@H](CC(=O)NCc3cccs3)C(=O)N(CCC3=CCCCC3)C1=C[C@H](C(C)C)O[C@@H]2C1CC1	none (no result: MPTP inh, FAS-TE inh, Myeloid diff MLP, NR3A LBD binder)
CC(=O)Nc1ccc(OCCOc2ccc(NC(C)=O)cc2)cc1	none
CCc1ccc(C(O)c2ncc(-c3cccc(C(F)(F)F)c3)[nH]2)cc1 (configuration not stated)	none (no result: NR3A LBD binder)
O=C1/C(=C\c2ccc(O)c(O)c2)SC(=S)N1Cc1ccccc1	Myeloid diff MLP active, NR3A LBD binder 29.2, rCAG binder 64.0 | rCAG bind conf 68.6 | DNA CAG counter 38.4
COc1ccccc1OCC(=O)Nc1ccc(S(=O)(=O)Nc2onc(C)c2C)cc1	none
COc1ccccc1OCC(=O)N/N=C/C=C/c1ccc([N+](=O)[O-])o1	Myeloid diff MLP inconclusive, rCAG binder 35.6 | rCAG bind conf inactive | DNA CAG counter 16.7
C=CCNC(=O)C(=O)N/N=C/c1cccc(Br)c1	none
CCc1nnc(NS(=O)(=O)c2ccc(NC(=O)c3cccc(OC)c3)cc2)s1	rCAG binder 39 | rCAG bind conf inactive | DNA CAG counter 5.5
CCN1C(=O)C(CC(=O)Nc2ccc(F)cc2)N(Cc2ccco2)C1=S (configuration not stated)	none
C[C@H]1COc2cc(N3CCCCC3)ccc2S(=O)(=O)N1	none (no result: MPTP inh, FAS-TE inh, Myeloid diff MLP, NR3A LBD binder)
COC(=O)[C@H]1C[C@@]2(C)c3ccccc3N(C(=O)OC(C)(C)C)[C@H]2N1C(=O)OC(C)(C)C	none (no result: MPTP inh, FAS-TE inh, Myeloid diff MLP, NR3A LBD binder)
CCC(C(=O)NCCc1ccc(OC)cc1OC)n1nc(C)n2c(cc3occc32)c1=O (configuration not stated)	none
O=C(C1CCCN1S(=O)(=O)c1cccc2ccccc12)N1CCN(c2ccccc2)CC1 (configuration not stated)	none (no result: MPTP inh, FAS-TE inh, Myeloid diff MLP, NR3A LBD binder)
CN1CCN(S(=O)(=O)c2ccc(N(C)Cc3ccc(C(F)(F)F)cc3)c([N+](=O)[O-])c2)CC1	none
CC1(C)CC(=O)C=C(c2ccc(-c3ccccc3)cc2)C1=O	none (no result: NR3A LBD binder)
COc1ccc(-n2c(SCC(=O)Nc3nccs3)nnc2-c2ccc(Cl)cc2)cc1	none
CCc1nnc(NS(=O)(=O)c2ccc(NC(=S)NC(=O)c3ccc(Br)cc3)cc2)s1	rCAG binder 83 | rCAG bind conf 80 | DNA CAG counter 49
CC(C)(C)S(=O)N1Cc2cc(C(=O)O)nc(-c3cccc(-c4cc5ccccc5o4)c3)c2[C@H]1CCO (some centres not stated)	rCAG binder 38.8 (no result: NR3A LBD binder) | rCAG bind conf 35.0 | DNA CAG counter 13.3
COc1ccc(NC(=O)CSc2nnc(NC(C)=O)s2)c([N+](=O)[O-])c1	rCAG binder 55 | rCAG bind conf inactive | DNA CAG counter inactive
NS(=O)(=O)c1ccc(N=Nc2c(O)c(C(=O)O)cc3ccccc23)cc1	rCAG binder 46.1 | rCAG bind conf 48.0 | DNA CAG counter 25.7
COc1ccc([C@@H]2CC=C(C(=O)O)[C@H](c3ccc(C)cc3)N2S(=O)(=O)c2ccc(C)cc2)cc1OC	rCAG binder 39.8 | rCAG bind conf 36.5 | DNA CAG counter 7.8
O=C(Nc1ccc2c(c1)OCO2)NC1CCN(S(=O)(=O)c2ccc(F)cc2)CC1	none (no result: MPTP inh, FAS-TE inh, Myeloid diff MLP, NR3A LBD binder)
Cc1c(Cl)c([N+](=O)[O-])nn1CCCC(=O)N1CCN(c2ccccc2)CC1	none
Cc1cc(NS(=O)(=O)c2ccc(NC(=O)C(C)Oc3cc(C)c(Cl)c(C)c3)cc2)no1 (configuration not stated)	rCAG binder 69.1 | rCAG bind conf 66.0 | DNA CAG counter 27.8
CCN(Cc1ccccc1)S(=O)(=O)c1ccc(S(=O)(=O)N(Cc2cccc(OC)c2)CC2CCCO2)cc1 (configuration not stated)	none
CCCC[C@@H]1C(=O)N2N=C(c3ccccc3)c3ccccc3[C@H]2N2N=C(c3ccccc3)c3ccccc3[C@@H]12	none (no result: MPTP inh, FAS-TE inh, Myeloid diff MLP, NR3A LBD binder)
CCc1nnc(NS(=O)(=O)c2ccc(NC(=O)c3ccccc3OC)cc2)s1	rCAG binder 49 | rCAG bind conf inactive | DNA CAG counter 6.0
S=c1[nH]nc(-c2cc(-c3ccccc3)n[nH]2)n1/N=C/c1cccs1	rCAG binder 35.5 | rCAG bind conf 39.2 | DNA CAG counter 10.3
O=C(c1ccc2nc(-c3ccco3)c(-c3ccco3)nc2c1)N1CCN(c2ncccn2)CC1	rCAG binder 35 | rCAG bind conf 49 | DNA CAG counter 22
O=C(COC(=O)c1c2c(nc3ccccc13)/C(=C/c1ccco1)CC2)NC1CCCC1	rCAG binder 67.7 | rCAG bind conf 60.0 | DNA CAG counter 34.0
CCOC(=O)c1ccc(N2C(=O)c3n[nH]c(-c4ccco4)c3C2c2cccc([N+](=O)[O-])c2)cc1 (configuration not stated)	NR3A LBD binder 23.5, rCAG binder 73.5 | rCAG bind conf inactive | DNA CAG counter 13.5
Cc1nc(NS(=O)(=O)c2ccccc2)sc1C(=O)NNS(=O)(=O)c1ccccc1	none
Oc1ccc(/C=N/N(Cc2ccccc2)c2ccccc2)c(O)c1O	rCAG binder 37.7 | rCAG bind conf 44.6 | DNA CAG counter 24.9
COc1ccccc1CNC(=O)c1cc(-c2ccccc2)nn1CC1CC(c2cccnc2)=NO1 (configuration not stated)	none
CC(=O)C1=C(O)C2(C)c3c(O)c(C)c(O)c(C(C)=O)c3OC2CC1=O (configuration not stated)	rCAG binder 76.3 (no result: NR3A LBD binder) | rCAG bind conf 52.0 | DNA CAG counter 17.5
CCCOC(=O)Cn1cnc2scc(-c3ccc(C)cc3)c2c1=O	none
O=C(CSc1nnc(-c2ccc(Cl)cc2)n1Cc1ccco1)Nc1ccc(S(=O)(=O)Nc2nccs2)cc1	rCAG binder 76.9 (no result: MPTP inh, FAS-TE inh, Myeloid diff MLP, NR3A LBD binder) | rCAG bind conf 68.6 | DNA CAG counter 32.0
